Anthrax LT inh: anthrax lethal toxin internalization inhibition; Cells, anthrax lethal toxin internalization, FRET ratio (460/530); 0.67% of 70,000 active; Potency, µM (doses to about 40 µM), actives largely listed as inhibitors; AID 912; note: nearly all actives have a fitted effect of over 50% in size
SmPrx2 inh: inhibitors of Schistosoma mansoni peroxiredoxin 2 | S. mansoni Prx2 activity coupled to TGR/GSH (TGR is thioredoxin glutathione reductase), NADPH fluorescence loss, qHTS | Potency, µM | 0.07% of 65,000 active
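Purified S. mansoni TGR and Prx2 in pH 7.4 phosphate buffer with EDTA and Tween-20 were preincubated with compounds for 15 min. Further NADPH/GSH was added, then a 2.5 mM H2O2 aliquot initiated turnover, followed kinetically by NADPH fluorescence.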
AmpC inh det: blocks E. coli AmpC beta-lactamase in presence of detergent. P00811. purified AmpC, nitrocefin hydrolysis with detergent. Potency, µM (series often up to 28.7 µM). 0.09% of 71,000 active; active = well fitted curve in the direction sought with a large enough effect; inconclusive = small, poorly fitted or top-dose-only effect
Target sequence (P00811 whole entry, looked up): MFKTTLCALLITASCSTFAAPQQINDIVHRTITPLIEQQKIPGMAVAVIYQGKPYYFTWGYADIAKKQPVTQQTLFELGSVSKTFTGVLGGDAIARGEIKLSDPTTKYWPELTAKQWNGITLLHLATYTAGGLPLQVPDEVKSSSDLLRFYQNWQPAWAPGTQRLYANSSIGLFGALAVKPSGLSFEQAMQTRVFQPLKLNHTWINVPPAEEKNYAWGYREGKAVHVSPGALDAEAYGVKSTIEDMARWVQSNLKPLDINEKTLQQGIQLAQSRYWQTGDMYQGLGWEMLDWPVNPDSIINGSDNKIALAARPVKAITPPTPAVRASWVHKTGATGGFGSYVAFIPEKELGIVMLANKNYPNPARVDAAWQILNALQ
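E. coli AmpC (5.3 nM) in 20 mM phosphate pH 7.0 with 0.01% Triton X-100, preincubated 15 min RT with compound; nitrocefin (2 uL of 800 uM stock) hydrolysis followed by 480 nm absorbance every 20 s over 4 min.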
AmpC nodet inh: AmpC beta-lactamase inhibition, detergent-free assay; AID 585; 1.8% of 71,000 active; P00811; AmpC nitrocefin hydrolysis, absorbance 480 nm, no detergent; Potency, µM (doses to about 28.7 µM)
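AmpC, 20 mM phosphate pH 7.0; 15 min cpd preinc, RT; start with nitrocefin (800 uM stock); A480 kinetic read, 20 s intervals, 4 min. No-enzyme wells = negative control.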
Hits are given with their value; i = inactive; ? = inconclusive; nt = no result shown; ! = repeats disagree; [ ] = remark or other dose. Shown are actives, neighbours in structure and some others; about 2.6% of the full set was active somewhere. Unless noted, calls come from the whole dose curve.

SMILES | Anthrax LT inh | SmPrx2 inh | AmpC inh det | AmpC nodet inh
Cc1ccc(-c2nc(CS(=O)CC(=O)NCCN(CC(C)C)CC(C)C)c(C)o2)cc1 (stereo not drawn) | i | i | i | i
CCN(CC)C(=O)c1sc(N)c(C#N)c1C | i | nt | i | i
COc1ccc2cc(C3(C)NC(=O)N(CC(=O)NCc4ccco4)C3=O)ccc2c1 (stereo not drawn) | i | i | i | i
O=C(c1ccco1)N1CCN(C(=O)c2cc3c(s2)-c2ccccc2OC3)CC1 | i | i | i | i
CC1CC(C)CN(C(=O)CSc2nnc(-c3ccc(Cl)cc3)o2)C1 (stereo not drawn) | i | i | i | i
COc1ccc(OC)c(C2=NOC(C(=O)Nc3cc(C)nn3-c3ccccc3)C2)c1 (stereo not drawn) | i | i | i | 3.98µM[single pt active]
Cc1c(Nc2cc(=O)oc3ccccc23)c(=O)n(-c2ccccc2)n1C | i | i | i | i
Oc1ccc2cc(SSc3ccc4cc(O)ccc4c3)ccc2c1 | ? | nt | i | 16µM
Cc1ccc(NC(=O)c2c(-c3c(F)cccc3Cl)noc2C)cc1F | 10µM | nt | i | i
CC1CC(C)CN(S(=O)(=O)c2ccc(NC(=O)C3COc4ccccc4O3)cc2)C1 (stereo not drawn) | ? | i | i | 16µM[single pt active]
O=c1cc(N2CCc3ccccc3C2)[nH]c(=O)n1-c1ccc(Cl)cc1 | i | i | i | 16µM[single pt active]
COc1ccc(NC(=O)NCCN2CCc3ccccc3C2)cc1 | i | i | i | i
COc1ncc2nc(-c3cc(F)cc(F)c3)c(=O)n(C[C@H]3CCCO3)c2n1 | i | i | i | i
CCCCNc1cc(=O)n(C)c(=O)[nH]1 | i | i | i | 4µM[single pt active]
CCN(CCCNC(=O)C1CCCN(S(=O)(=O)c2cnc[nH]2)C1)c1ccccc1 (stereo not drawn) | i | i | i | 4µM[single pt active]
Cc1ccccc1CNc1nc(N)n(-c2ccccc2)n1 | i | i | i | 3.98µM[single pt active]
O=c1[nH]c(SCc2ccccc2Cl)nc2c1cnn2-c1ccccc1 | ? | i | i | 7.94µM
O=C(Nc1ccccc1)N1CCN(c2nc3ccccc3s2)CC1 | i | i | i | i
CCOC(=O)c1sc(NC(=O)CSc2nnc(-c3ccco3)n2CC)c(C(=O)OCC)c1C | 10µM | i | i | i
CSc1ccccc1NC(=O)c1ccncc1 | i | i | i | i
CCOc1ccc(NC(=O)CN2CCN(CC(=O)Nc3ccc(C(=O)OC)cc3)CC2)cc1 | ? | i | i | i
COc1cc(OC)c(C2CC(=O)N3CN(c4ccccc4C)CSC3=C2C#N)cc1OC (stereo not drawn) | nt | i | i | i
COc1ccc(S(=O)(=O)c2c(N)n(Cc3ccco3)c3nc4ccccc4nc23)cc1 | ? | i | i | 13µM
COC(=O)c1ccccc1NC1c2ccccc2C(=O)N1c1cccnc1 (stereo not drawn) | i | i | i | 4µM[single pt active]
O=C(Nc1nc(-c2ccc(Cl)s2)cs1)c1cccs1 | ? | i | i | ?
SMILES | Anthrax LT inh | SmPrx2 inh | AmpC inh det | AmpC nodet inh
CCN1C(=O)c2cccc3cccc1c23 | ? | 3.9 | i | i
COc1ccc(-c2nc(CS(=O)CC(=O)NCc3ccco3)c(C)o2)cc1OC (stereo not drawn) | i | i | i | 4µM[single pt active]
Cc1cc(O)ccc1Nc1nc2ccccc2nc1Nc1ccc(O)cc1C | i | nt | i | 12.6µM
Cc1cc(=O)n2nc(N3CCC(C(=O)NC4CCCc5ccccc54)CC3)sc2n1 (stereo not drawn) | i | i | i | i
Cn1c(C(C#N)C(=O)c2sc3ccccc3c2Cl)nc2ccccc21 (stereo not drawn) | ? | i | i | 13µM
COC(=O)CS(=O)(=O)c1nnc([C@H](Cc2ccccc2)NC(=O)OC(C)(C)C)o1 | nt | ? | 3.98µM | ?
CN(C)CCNCCN | i[8 µM] | i | i[5.75 µM] | i[5.75 µM]
Cn1c(=O)[nH]c(=O)c2c1nc(SCCN1CCOCC1)n2Cc1ccccc1 | i | i | i | i
Cc1ccc(-n2nc(C)c3c(-c4cccs4)c(C#N)c(N)nc32)cc1 | ? | i | i | i
CCc1ccc(-n2c(O)cnc2Nc2nc(C)cc(C)n2)cc1 | i | i | i | 4µM[single pt active]

Assay outcomes (PubChem)
